Most compounds without a hit are left out; they make up all but 3.5% or so of the library.
FBW7 act – FBW7 E3 ligase activators, primary screen, biochemical, AlphaScreen, human | 650,000 tested, 0.13% active | AlphaScreen FBW7–phospho-cyclin E peptide binding, activator screen | normalized activity (activation), % at 26.1 µM | F-box/WD repeat-containing protein 7 (Homo sapiens), Q969H0; in the data active = normalized activity above about 1.9%;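 note: purified mutant Fbw7 with reduced substrate affinity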
MITF primary – MITF inhibitors, primary screen, biochemical, AlphaScreen, human. AlphaScreen MITF homodimerization, bead proximity signal. 650,000 tested, 0.91% active. inhibition, % at 2.6 µM; in the data active = inhibition above about 50%
TEAD-YAP inh – TEAD-YAP interaction inhibition, primary screen, TEAD-YAP interaction inhibitor project, luminescence, HEK-TIYL cells | TEAD-Gal4/YAP UAS-luciferase luminescence | inhibition, % at 9.12 µM | 640,000 tested, 1.4% active | AID 1259422, 2018; in the data active = inhibition above about 32%
GPR151 ag – activators of human GPR151, primary screen, cell-based, PathHunter beta-arrestin, luminescence | 650,000 tested, 1% active | PathHunter beta-arrestin GPR151 cells | activation, % at 11.2 µM | AID 1508602, 2020; in the data active = activation above about 4.9%
Target sequence (Q8TDV0 whole entry, looked up): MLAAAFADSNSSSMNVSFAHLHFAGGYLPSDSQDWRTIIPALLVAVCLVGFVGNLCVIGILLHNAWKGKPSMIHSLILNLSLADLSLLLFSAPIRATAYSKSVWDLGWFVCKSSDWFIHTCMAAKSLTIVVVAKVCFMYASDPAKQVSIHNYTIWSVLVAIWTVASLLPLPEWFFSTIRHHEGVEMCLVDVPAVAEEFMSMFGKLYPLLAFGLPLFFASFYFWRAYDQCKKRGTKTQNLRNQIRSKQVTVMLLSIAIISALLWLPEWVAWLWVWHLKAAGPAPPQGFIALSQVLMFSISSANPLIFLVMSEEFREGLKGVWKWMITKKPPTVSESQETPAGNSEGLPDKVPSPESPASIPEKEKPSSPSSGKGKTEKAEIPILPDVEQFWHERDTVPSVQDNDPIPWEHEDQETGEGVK
MITF confirm – MITF inhibitors, retest of hits, confirmation, biochemical, AlphaScreen, triplicate. AlphaScreen MITF homodimerization, biotin/His-MITF beads. inhibition, % at 2.6 µM. shares compounds with MITF primary. 4,700 tested, 16% active. AID 1259372, 2018;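 active = inhibition above a cutoff derived from the DMSO control wells, cut at about 28% in these data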;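 note: inhibitors lower the bead chemiluminescence by keeping MITF from dimerizing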
AS interf DR – AlphaScreen optical interference compounds, dose response, counter-screen, biochemical, HTS | AlphaScreen optical interference counterscreen, cell-free | IC50, µM | AID 1259373, 2018 | 480 tested, 6% active | shares compounds with MITF primary; call rule not given here
AlphaScreen intf2 – AlphaScreen optical interference compounds, counter-screen for MITF inhibitor project, biochemical, triplicate; AID 1259376, 2018; 4,700 tested, 7.6% active; shares compounds with MITF primary; inhibition, % at 2.6 µM; LysRS AlphaScreen counterscreen, signal interference;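 active = inhibition above a cutoff derived from the DMSO control wells, cut at about 30% in these data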
Each line names hits and unclear results; the compound was inactive in the other large screens (follow-up assays come after a bar, where shown); ! = repeats disagree.

c1ccc(C2C3=C(CCCC3)SC3=C2CCCC3)cc1	MITF primary 69.6 | MITF confirm inactive | AlphaScreen intf2 inactive
CCCCCCc1cc2cc(-c3nnc(Nc4ccc(C)cc4)s3)c(=O)oc2cc1O	none
CCOC(=O)c1cc(CC)sc1NC(=O)CN1C(=O)NC2(CCc3ccccc32)C1=O (stereo not given)	none
CN(c1cccc(NS(=O)(=O)c2ccc([N+](=O)[O-])cc2)c1)S(C)(=O)=O	MITF primary 50.8 | MITF confirm 33.9 | AS interf DR inactive | AlphaScreen intf2 inactive
O=C(CCCn1c(SCC(=O)NC2CCCC2)nc2ccccc2c1=O)NCCCN1CCOCC1	MITF primary 56.8 | MITF confirm inactive | AlphaScreen intf2 inactive
COc1ccccc1CN1CCN(Cc2ccccn2)CC1	MITF primary 65 | MITF confirm inactive | AlphaScreen intf2 inactive
O=C(O)c1cccc2c1C(=O)N(c1ccccc1)C2	MITF primary 72 | MITF confirm 72 | AS interf DR inactive | AlphaScreen intf2 inactive
O=[N+]([O-])c1ccccc1CN1CCC(N2CCCCCC2)CC1	MITF primary 79.4 | MITF confirm inactive | AlphaScreen intf2 inactive
C1=CC2CC1CC2CN1CCN(Cc2ccncc2)CC1 (stereo not given)	MITF primary 79 | MITF confirm inactive | AlphaScreen intf2 inactive
Cc1[nH]c(=O)[nH]c1C(=O)CCCCC(=O)OCC(=O)Nc1ccccc1[N+](=O)[O-]	MITF primary 113 | MITF confirm 115 | AlphaScreen intf2 93
CC1=CC(C)(C)N2C(=O)C(=O)c3cc(OC(=O)CN4C(=O)c5ccccc5C4=O)cc1c32	none
CCCCCCC(=O)Oc1ccc2cc(OC(=O)CCCCCC)ccc2c1	none
CCC(C)NCCOc1ccccc1C (stereo not given)	none
CCN1CCN(CC(=O)N/N=C/c2ccccc2)CC1	MITF primary 70.2 | MITF confirm inactive | AlphaScreen intf2 inactive
O=S(=O)(NCc1ccco1)c1cccc2nsnc12	none
O=C1N[C@@H](Cc2ccc(O)cc2)C(=O)N2CCN(Cc3ccccn3)C[C@H]12	none
CC(O)CNCCCOc1ccc(Cl)cc1C(C)(C)C (stereo not given)	MITF primary 52.4 | MITF confirm inactive | AlphaScreen intf2 57.2
OC1CCN(Cc2ccccc2Cl)CC1	none
O=C(NCC(c1cccs1)N1CCc2ccccc2C1)c1ccc([N+](=O)[O-])cc1 (stereo not given)	none
O=C(Nc1ccc(F)cc1)c1cnn(-c2ccc(Cl)cc2)c1C1CCNCC1	none
Cc1cccc(NC(=O)CNCc2cccnc2)c1C	MITF primary 83 | MITF confirm inactive | AlphaScreen intf2 inactive
CC1(C)OC(=O)N2Cc3cccc[n+]3CC21O (stereo not given)	none
O=C(Cn1nc(-c2ccc3c(c2)OCCO3)ccc1=O)Nc1ccccc1-c1ccccc1	MITF primary 72 | MITF confirm inactive | AlphaScreen intf2 inactive
NC(=O)c1ncsc1Nc1ccnc(Nc2ccc(N3CCOCC3)cc2)c1	none
COc1cc(-c2nc(Nc3ccc(Cl)cc3)c3ccccc3n2)cc(OC)c1OC	none
CC1(C)OC(c2ccccc2)=C/C(=C/C=C/C(=O)/C=C(\N)c2ccccc2)O1	none
O=C1NC(=O)N(c2ccccc2)C(=O)/C1=C/c1ccc(Br)cc1	none
CCOc1ccc(CN2CCNC(=O)C2CC(=O)N(C)Cc2nnc(C)o2)cc1 (stereo not given)	none
Cc1ccc2nc(/C(C#N)=C/c3cc([N+](=O)[O-])ccc3O)[nH]c2c1	none
C/C(=N\N=C1\NC(=O)C(CC(=O)Nc2ccc(Cl)cc2)S1)c1ccccc1 (stereo not given)	none
O=C(CCCC(=O)c1ccccc1)Nc1ccccc1I	none
COc1cccc(CN2CCN(Cc3cccnc3)CC2)c1OC	MITF primary 76 | MITF confirm inactive | AlphaScreen intf2 inactive
C1=CCC(CN2CCN(Cc3ccc4c(c3)OCO4)CC2)CC1 (stereo not given)	MITF primary 66.0 | MITF confirm inactive | AlphaScreen intf2 inactive
COC(=O)c1c(NC(=O)/C=C/C(=O)O)sc2c1CCN(C(C)=O)C2	MITF primary 83.0 | MITF confirm inactive | AlphaScreen intf2 inactive
Cc1ccc(OCC(=O)Nc2cccc(O)c2)cc1C	none
CCOc1cc(CN2CCN(Cc3ccc(CC)cc3)CC2)ccc1OC	MITF primary 59 | MITF confirm inactive | AlphaScreen intf2 inactive
CCOc1ccc(S(=O)(=O)N(C)Cc2cccc(F)c2)cc1	none
CCC(C)c1ccccc1OCCOCCN1CCOCC1 (stereo not given)	MITF primary 76.2 | MITF confirm inactive | AlphaScreen intf2 inactive
CCC(C)(C)NCC(=O)Nc1ccc(OC(F)(F)F)cc1	none
Nc1ccc(O)c(-c2nc3ccc(N)cc3[nH]2)c1	none
COc1cc(CNCc2ccncc2)cc(OC)c1OC	MITF primary 58.1 | MITF confirm inactive | AlphaScreen intf2 inactive
C#CCOc1ccc(/C=C2/C(=O)ON=C2C)cc1OC	none
CC(=O)Nc1cccc(-c2cnc3c(N4CCN(C)CC4)nccn23)c1	none
O=C(NCCc1cccc(Cl)c1)c1cc(COc2cccc3cnccc23)on1	none
CC1CN(CCOc2ccc(Br)cc2Cl)CC(C)O1 (stereo not given)	MITF primary 51 | MITF confirm inactive | AlphaScreen intf2 inactive
NNC(=O)C1C[C@@H]2C[C@@H]3c4[nH]c5ccccc5c4CCN3C[C@H]2C[C@H]1O (stereo not given in full)	none
N#C/C(=C/Nc1ccccc1F)c1nc(-c2ccc([N+](=O)[O-])cc2)cs1	MITF primary 67.5 | MITF confirm inactive | AlphaScreen intf2 inactive
CCCS(=O)(=O)N1CCN(Cc2ccc3c(c2)OCO3)CC1	MITF primary 53.3 | MITF confirm inactive | AlphaScreen intf2 inactive
O=C1C2C3CCC(O3)C2C(=O)N1c1cccc([N+](=O)[O-])c1 (stereo not given)	none
NNc1nc(NN)nc(Nc2cccc3ccccc23)n1	MITF primary 51 | MITF confirm 54 | AlphaScreen intf2 63
COc1cccc2cc(C(=O)N3CCC(Cn4cnc5ccccc54)CC3)oc12	MITF primary 60 | MITF confirm inactive | AlphaScreen intf2 inactive
O=C(NC1CCN(C(=O)Nc2cccc(Cl)c2)CC1)C1CCCCC1	none
O=c1[nH]c(N/N=C/c2ccc(O)cc2)nnc1Cc1ccccc1	none
